Laboratory results taken from PubChem BioAssay (NCATS).
Unmarked numbers belong to inactive results. Results filed as inconclusive are left out. Active and inactive are the calls of the source. Unless noted, the call rests on the fitted dose curve; in most records, active means well fitted curve in either direction with a large enough effect (not every such curve was filed as active); inconclusive means small, poorly fitted or top-dose-only effect, or another doubt; inactive means flat fitted curve, though single readings scatter.

Legend:
[1] = biological target: Lysosomal acid glucosylceramidase (Homo sapiens) (UniProt P04062); assay: Glucocerebrosidase-p2 (AID 348; in the data active means potency below about 10 µM; further: potency means the concentration at half of the fitted maximal effect); details: purified GBA, blue fluorogenic substrate, 40 min
Lysosomal acid glucosylceramidase (Homo sapiens), sequence (P04062 whole entry, looked up): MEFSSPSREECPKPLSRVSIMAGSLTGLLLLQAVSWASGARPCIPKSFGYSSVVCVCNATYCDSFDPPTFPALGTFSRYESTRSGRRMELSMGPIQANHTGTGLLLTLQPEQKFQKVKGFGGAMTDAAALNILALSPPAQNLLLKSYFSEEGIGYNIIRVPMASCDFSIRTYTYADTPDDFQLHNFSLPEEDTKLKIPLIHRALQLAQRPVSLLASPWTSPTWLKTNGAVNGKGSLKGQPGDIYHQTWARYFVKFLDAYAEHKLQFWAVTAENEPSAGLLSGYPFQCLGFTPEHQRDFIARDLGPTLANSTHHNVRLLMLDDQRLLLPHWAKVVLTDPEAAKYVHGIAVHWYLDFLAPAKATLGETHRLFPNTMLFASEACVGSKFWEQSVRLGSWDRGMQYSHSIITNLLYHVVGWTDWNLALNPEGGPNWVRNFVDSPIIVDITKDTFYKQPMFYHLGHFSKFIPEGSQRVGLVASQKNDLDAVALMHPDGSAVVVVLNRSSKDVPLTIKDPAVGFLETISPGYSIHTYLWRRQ
How it was run: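 Normal human glucocerebrosidase (0.2 nM) with blue fluorogenic substrate (80 uM final) in citrate/phosphate pH 5.9 with 10mM sodium taurocholate, 0.01% tween-20; 40 min RT, NaOH/glycine stop; fluorescence Ex 365/Em 440; AC50 from a titration from 0.6 nM upwards.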

[2] = AP1 Signaling Pathway (AID 357); details: ME-180 AP-1-bla reporter, EGF-induced, beta-lactamase ratio, 5 h; at 7.69 µM (top of the series) unless noted;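 further: ME-180 reporter cells stimulated with EGF at its EC50 level; on the % scale 0 is the no-effect control and ±100 the full control effect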
How it was run: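 A ratiometric CCF4 readout (405 nm excitation; 460 and 530 nm emission) quantified AP-1-driven beta-lactamase in ME-180 cells after 5 h with compound and EC50 EGF; AC50 values were derived for activators and inhibitors.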

[3] = biological target: Cytochrome P450 1A2 (Homo sapiens) (UniProt P05177); assay: p450-cyp1a2 (AID 410; calls by dose curve; further: potency means the concentration at half of the fitted maximal effect;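 on activity change, negative = inhibition: -100% = full effect of reference inhibitor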); details: recombinant CYP1A2, luciferin-ME demethylation, luminescence; series mostly up to 11.4 µM
Cytochrome P450 1A2 (Homo sapiens), sequence (P05177 whole entry, looked up): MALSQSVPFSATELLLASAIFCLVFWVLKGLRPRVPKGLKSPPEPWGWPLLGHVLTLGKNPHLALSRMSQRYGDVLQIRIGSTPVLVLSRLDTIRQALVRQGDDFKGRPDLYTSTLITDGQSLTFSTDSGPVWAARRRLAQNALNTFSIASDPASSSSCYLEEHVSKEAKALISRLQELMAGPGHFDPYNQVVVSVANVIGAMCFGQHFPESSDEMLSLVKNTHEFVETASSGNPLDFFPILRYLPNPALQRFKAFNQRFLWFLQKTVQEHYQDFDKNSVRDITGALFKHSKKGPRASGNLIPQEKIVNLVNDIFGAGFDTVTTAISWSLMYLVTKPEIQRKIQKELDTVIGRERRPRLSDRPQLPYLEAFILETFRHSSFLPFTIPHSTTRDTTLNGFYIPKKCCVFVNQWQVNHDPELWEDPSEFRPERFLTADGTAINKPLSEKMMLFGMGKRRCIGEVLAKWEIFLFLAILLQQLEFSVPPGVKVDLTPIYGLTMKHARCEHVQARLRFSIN
How it was run: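 Read-out is luminescence from luciferin produced by CYP1A2 demethylation of Luciferin-ME (100uM, at Km). Detection reagent stopped the 60 min NADPH-dependent reaction; signals were normalized to 57 uM furafylline.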

[4] = NFAT Signaling Pathway (AID 444); details: Jurkat NFAT-bla M1, carbachol, beta-lactamase ratio, 5 h; at 7.69 µM (top of the series) unless noted;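 further: carbachol stimulus at about its EC50 of 1 µM final; on the % scale 0 is the no-effect control and ±100 the full control effect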
How it was run: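 Read-out: CCF4 FRET ratio (460 nm/530 nm) after 1 h RT dye loading, used for %activity and AC50 from titration series. Cells: Jurkat NFAT-β-lactamase/M1 line, treated with compound plus 1 uM carbachol for 5 h, 37 °C.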

[5] = biological target: Glucocorticoid receptor (Homo sapiens) (UniProt P04150); assay: GR-GFP Redistribution (AID 450;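 active means compounds whose dose series gives a full or clear partial fitted curve of increased nuclear translocation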; further: potency means the concentration at half of the fitted maximal effect); details: U2OS GR-GFP nuclear translocation, laser cytometry, 2 h
Glucocorticoid receptor (Homo sapiens), sequence (P04150 whole entry, looked up, the tested form may be a part): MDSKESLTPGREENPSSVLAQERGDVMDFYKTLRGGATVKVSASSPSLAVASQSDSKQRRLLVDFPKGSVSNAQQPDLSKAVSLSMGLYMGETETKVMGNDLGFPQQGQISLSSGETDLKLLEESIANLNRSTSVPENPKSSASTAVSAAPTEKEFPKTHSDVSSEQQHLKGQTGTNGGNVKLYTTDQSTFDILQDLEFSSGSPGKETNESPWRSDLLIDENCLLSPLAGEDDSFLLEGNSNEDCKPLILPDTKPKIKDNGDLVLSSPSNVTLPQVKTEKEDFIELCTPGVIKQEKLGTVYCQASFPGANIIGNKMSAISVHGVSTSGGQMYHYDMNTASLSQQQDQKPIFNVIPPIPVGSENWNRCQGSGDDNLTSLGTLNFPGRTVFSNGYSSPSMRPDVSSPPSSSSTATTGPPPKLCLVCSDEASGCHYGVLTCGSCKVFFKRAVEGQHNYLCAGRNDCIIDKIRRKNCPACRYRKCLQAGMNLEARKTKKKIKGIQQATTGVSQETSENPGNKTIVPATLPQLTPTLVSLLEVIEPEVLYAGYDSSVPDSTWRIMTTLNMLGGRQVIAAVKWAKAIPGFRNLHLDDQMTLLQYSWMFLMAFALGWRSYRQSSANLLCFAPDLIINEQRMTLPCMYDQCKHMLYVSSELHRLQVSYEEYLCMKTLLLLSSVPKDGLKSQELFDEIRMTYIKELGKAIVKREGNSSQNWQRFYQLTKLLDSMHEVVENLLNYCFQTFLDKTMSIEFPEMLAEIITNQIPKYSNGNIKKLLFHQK

[6] = biological target: Glucocorticoid receptor (Homo sapiens) (UniProt P04150); assay: GR-EFC Redistribution (AID 451; calls by dose curve; further: potency means the concentration at half of the fitted maximal effect); details: CHO-K1 GR-EFC translocation, beta-gal luminescence, 2 h
How it was run: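 Translocation of GR-ED fusion to nuclear EA restores b-gal, read by luminescence after 1 h room-temperature detection. Engineered CHO-K1 biosensor cells, 1,000/well, exposed 2 h at 37 C to titrations up to 46 uM final.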

[7] = biological target: 3',5'-cyclic-AMP phosphodiesterase 4B (Homo sapiens) (UniProt Q07343); assay: qHTS Assay for Inhibitors of PDE-IV (AID 607; active means well fitted activation curve with a large enough effect in the main read-out, with a control signal flat, not every such curve was filed as active; further: % of control where 0% means no effect); details: HEK293 ACTOne CNG channel cells, membrane potential fluorescence; series mostly up to 22.9 µM
3',5'-cyclic-AMP phosphodiesterase 4B (Homo sapiens), sequence (Q07343 whole entry, looked up): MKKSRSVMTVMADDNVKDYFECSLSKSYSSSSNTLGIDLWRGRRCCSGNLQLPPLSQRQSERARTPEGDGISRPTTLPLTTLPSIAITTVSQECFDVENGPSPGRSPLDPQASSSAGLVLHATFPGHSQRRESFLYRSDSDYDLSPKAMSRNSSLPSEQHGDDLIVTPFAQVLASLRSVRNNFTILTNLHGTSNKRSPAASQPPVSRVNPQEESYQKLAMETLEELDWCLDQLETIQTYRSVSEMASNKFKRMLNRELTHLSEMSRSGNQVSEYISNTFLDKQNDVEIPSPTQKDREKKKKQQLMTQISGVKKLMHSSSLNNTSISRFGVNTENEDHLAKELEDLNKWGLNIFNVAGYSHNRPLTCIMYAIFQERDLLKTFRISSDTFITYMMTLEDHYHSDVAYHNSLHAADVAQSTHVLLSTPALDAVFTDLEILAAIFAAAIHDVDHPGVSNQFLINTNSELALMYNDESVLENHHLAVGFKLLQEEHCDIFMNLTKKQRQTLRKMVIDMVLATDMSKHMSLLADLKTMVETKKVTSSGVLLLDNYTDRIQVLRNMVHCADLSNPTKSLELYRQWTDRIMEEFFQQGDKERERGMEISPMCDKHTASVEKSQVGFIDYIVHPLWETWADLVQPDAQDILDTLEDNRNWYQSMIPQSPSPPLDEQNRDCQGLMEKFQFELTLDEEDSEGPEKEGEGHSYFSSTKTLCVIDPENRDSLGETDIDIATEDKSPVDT
How it was run: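 Live HEK293 cells with a modified cyclic nucleotide-gated (CNG) channel report intracellular cAMP via membrane-potential dye fluorescence (ex 535/em 590 nm). Endogenous PDE-IV was targeted. Compounds were tested at up to 22.9 uM final; RO 20-1724 100 uM served as control.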

[8] = biological target: Cytochrome P450 2C9 (Homo sapiens) (UniProt P11712); assay: qHTS Assay for Inhibitors and Substrates of Cytochrome P450 2C9 (AID 883; active means well fitted curve in the direction sought with a large enough effect; an effect the other way counts as inactive or inconclusive; further: nearly all actives have a fitted effect of over 60% in size; further: potency means the concentration at half of the fitted maximal effect); details: recombinant CYP2C9, luciferin-H luminescence, 60 min; series mostly up to 11.4 µM
Cytochrome P450 2C9 (Homo sapiens), sequence (P11712 whole entry, looked up): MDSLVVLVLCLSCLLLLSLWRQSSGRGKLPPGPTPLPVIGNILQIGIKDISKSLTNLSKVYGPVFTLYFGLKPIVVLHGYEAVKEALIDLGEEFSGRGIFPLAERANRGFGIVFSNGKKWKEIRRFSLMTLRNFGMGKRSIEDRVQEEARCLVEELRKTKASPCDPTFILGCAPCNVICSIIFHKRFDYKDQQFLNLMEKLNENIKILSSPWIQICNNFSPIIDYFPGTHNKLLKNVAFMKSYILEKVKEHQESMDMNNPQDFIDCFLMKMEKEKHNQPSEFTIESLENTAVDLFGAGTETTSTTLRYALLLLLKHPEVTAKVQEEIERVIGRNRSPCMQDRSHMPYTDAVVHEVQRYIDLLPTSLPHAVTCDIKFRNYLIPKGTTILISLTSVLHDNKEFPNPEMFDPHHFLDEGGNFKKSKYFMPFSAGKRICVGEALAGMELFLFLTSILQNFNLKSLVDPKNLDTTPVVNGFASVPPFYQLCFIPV
How it was run: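 Inhibition of CYP2C9 is scored as loss of luminescence, with 57uM sulphaphenazole defining 100% inhibition. Substrate Luciferin-H is used at 100uM, equal to its KM; enzyme at 10nM in 25mM KPO4, 60 min at 37C with NADPH regeneration.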

[9] = qHTS Assay for Identification of Small Molecule Agonists for Hypoxia Response Element Signaling Pathway (AID 914; active means well fitted activation curve with a large enough effect in the signal ratio, with a control signal flat, not every such curve was filed as active; the % refers to the signal ratio; further: potency means the concentration at half of the fitted maximal effect; on activation: % of control where 0% means no effect); details: ME-180 HRE-bla reporter, beta-lactamase ratio, CoCl2, 17 h; activation: stronger effect = higher value
How it was run: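 Reporter activity (beta-lactamase, CCF4 460nm/530nm ratio) in HRE-bla ME-180 cells is recorded after 17 h compound exposure with EC50 CoCl2 at 37 degrees Celsius. AC50 values come from titration data.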

[10] = biological target: Mitogen-activated protein kinase 10 (Mus musculus) (UniProt Q61831); assay: JNK3 AlphaScreen Assay (AID 530); details: JNK3 lysate, c-Jun phosphorylation; series mostly up to 11.4 µM;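 further: kinase came from lysate of stimulated human HepG2 cells; signal reports phosphorylation of biotinylated GST-cJun 1-79 at Ser73 with 10 µM ATP; on the % scale 0 is the no-effect control and ±100 the full control effect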
How it was run: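 Kinase buffer: 20 mM Tris-HCl pH 7.6, 10 mM MgCl2, 1 mM DTT, 0.1 mM Na3VO4, 0.01% Tween-20; ATP 10 uM. Substrate biotin-GST-cJun(1-79), enzyme from activated HepG2 lysates. Detection by Ser73 phospho-antibody AlphaScreen.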

[11] = biological target: Cytochrome P450 3A4 (Homo sapiens) (UniProt P08684); assay: qHTS Assay for Activators of Cytochrome P450 3A4 (AID 885; active means well fitted curve in the direction sought with a large enough effect; an effect the other way counts as inactive or inconclusive; further: nearly all actives have a fitted effect of over 65% in size); details: recombinant CYP3A4, Luciferin-PPXE luminescence, 60 min; series mostly up to 11.4 µM
Cytochrome P450 3A4 (Homo sapiens), sequence (P08684 whole entry, looked up): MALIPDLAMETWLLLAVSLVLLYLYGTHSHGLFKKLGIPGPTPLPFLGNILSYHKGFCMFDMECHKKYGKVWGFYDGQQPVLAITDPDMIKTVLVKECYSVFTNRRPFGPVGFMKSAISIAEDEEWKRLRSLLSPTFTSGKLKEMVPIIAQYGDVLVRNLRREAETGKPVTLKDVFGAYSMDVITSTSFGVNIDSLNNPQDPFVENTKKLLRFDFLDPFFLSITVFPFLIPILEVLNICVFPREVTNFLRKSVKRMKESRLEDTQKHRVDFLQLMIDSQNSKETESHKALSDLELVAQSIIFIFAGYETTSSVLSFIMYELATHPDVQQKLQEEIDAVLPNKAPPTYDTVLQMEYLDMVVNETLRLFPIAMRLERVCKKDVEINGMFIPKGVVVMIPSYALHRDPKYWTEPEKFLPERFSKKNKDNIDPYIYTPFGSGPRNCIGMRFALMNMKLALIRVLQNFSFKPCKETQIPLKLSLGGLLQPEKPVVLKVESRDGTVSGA
How it was run: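 Using 20nM recombinant human CYP3A4 in potassium phosphate (200mM), substrate Luciferin-PPXE at 25uM, luminescent luciferin detection followed a 60-min RT NADPH reaction; data scaled to 57 uM ketoconazole.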

[12] = biological target: Cytochrome P450 2C19 (Homo sapiens) (UniProt P33261); assay: qHTS Assay for Inhibitors and Substrates of Cytochrome P450 2C19 (AID 899; active means well fitted curve in the direction sought with a large enough effect; an effect the other way counts as inactive or inconclusive; further: nearly all actives have a fitted effect of over 60% in size; further: potency means the concentration at half of the fitted maximal effect); details: recombinant CYP2C19, luciferin-H EGE luminescence; series mostly up to 11.4 µM
Cytochrome P450 2C19 (Homo sapiens), sequence (P33261 whole entry, looked up): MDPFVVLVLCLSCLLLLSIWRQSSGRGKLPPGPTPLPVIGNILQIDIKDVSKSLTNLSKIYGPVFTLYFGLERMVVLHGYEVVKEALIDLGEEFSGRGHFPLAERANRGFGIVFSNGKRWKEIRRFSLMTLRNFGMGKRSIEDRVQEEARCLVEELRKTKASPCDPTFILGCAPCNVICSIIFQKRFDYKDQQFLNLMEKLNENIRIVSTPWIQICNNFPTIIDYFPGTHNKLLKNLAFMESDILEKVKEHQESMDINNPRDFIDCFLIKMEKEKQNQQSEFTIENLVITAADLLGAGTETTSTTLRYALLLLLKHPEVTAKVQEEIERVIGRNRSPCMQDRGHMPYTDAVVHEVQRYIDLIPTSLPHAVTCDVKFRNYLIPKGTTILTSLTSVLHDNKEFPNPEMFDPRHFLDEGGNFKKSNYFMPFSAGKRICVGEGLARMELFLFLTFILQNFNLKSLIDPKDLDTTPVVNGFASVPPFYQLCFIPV
How it was run: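 5nM enzyme + 10uM Luciferin-H EGE (=KM), 50mM KPO4; cpd pin-transferred, 10 min 37C; NADPH regen, 60 min 37C; stopped w/ luciferin detection reagent, 20 min; luminescence. Normalized to 57uM ketoconazole (AC100).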

[13] = Stat Signaling Pathway (AID 446); details: ME-180 (cervical carcinoma) SIE beta-lactamase reporter, IL-6 stimulated, 5 h; at 7.69 µM (top of the series) unless noted;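 further: ME-180 cervical cancer cells given 40 pM IL-6 alongside compound; SIE-controlled beta-lactamase reporter measured as 460/530 nm FRET emission ratio; on the % scale 0 is the no-effect control and ±100 the full control effect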
How it was run: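 Overnight-plated ME-180 cells bearing a STAT Inducible Element beta-lactamase reporter; 5 h co-exposure to compound and 40 pM IL-6; values normalized to 300 pM IL-6 and 125 nM JAK inhibitor controls.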

[14] = biological target: Cytochrome P450 3A4 (Homo sapiens) (UniProt P08684); assay: qHTS Assay for Inhibitors and Substrates of Cytochrome P450 3A4 (AID 884; active means well fitted curve in the direction sought with a large enough effect; an effect the other way counts as inactive or inconclusive; further: potency means the concentration at half of the fitted maximal effect; nearly all actives have a fitted effect of over 50% in size); details: recombinant CYP3A4, Luciferin-PPXE luminescence; series mostly up to 57.1 µM
How it was run: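 Luminescent readout of luciferin produced by CYP3A4 (20 nM) dealkylation of Luciferin-PPXE, 25 uM (its KM). NADPH-driven reaction ran 60 min at RT after 10 min compound preincubation; data scaled to 57 uM ketoconazole as 100% inhibition.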

Structure (SMILES) | Potency [1] [µM] | activity change, negative = inhibition [2] [%] | Potency [3] | activity change, negative = inhibition [4] [%] | Potency [5] [µM] | Potency [6] [µM] | Potency [7] | Potency [8] | Potency [9] | Potency [10] | Potency [11] | Potency [12] | activity change, negative = inhibition [3] | activity, negative = inhibition [13] [%] | activation [9] [%] | Potency [14]
O=c1c(-c2cccs2)nc2cnc(Oc3ccccc3)nc2n1C1CC1 | > 11.4 | -6.67 | 2.51 µM (active) | 22.4 | > 9.22 | > 46 | inactive | 3.16 µM (active) | 3.16 µM (active) |  |  |  |  |  |  | 
CC(C)(C)c1ccc(NS(=O)(=O)c2ccc(N)cc2)cc1 | > 11.4 | 3 | 3.16 µM (active) | -2.46 | > 46 | > 9.22 | inactive |  |  | inactive | inactive | 0.398 µM (active) |  |  |  | 
Cn1cnc([N+](=O)[O-])c1SCC(=O)O | > 11.4 | 3.98 | inactive | 3.51 | > 46 | > 9.22 | inactive |  |  | inactive |  | inactive |  |  |  | 
C[C@]1(O)CC[C@H]2[C@H]3CC=C4N5CCN=C5CC[C@@]4(C)[C@H]3CC[C@@]21C | > 11.4 | -0.00324 |  |  | > 46 | > 9.22 | inactive |  |  | inactive |  |  | -12.8% [at 2.29 µM] | -6.8 |  | 
C/C(C[n+]1ccccc1)=N\N=C(N)N | > 11.4 | 1.19 | inactive | -14.3 | > 46 | > 9.22 | inactive | inactive |  | inactive |  |  |  |  | 3.43 | 
CC(=O)N[C@H](Cc1ccc(O)cc1)C(=O)O | > 11.4 | -0.588 | inactive |  | > 46 | > 9.22 | inactive |  |  | inactive |  |  |  | -0.609 |  | 
Cc1ccc(C)c(/C(=N\N=C(N)N)C2CC2)c1 | > 11.4 | -1.56 |  |  | > 46 | > 9.22 | inactive |  |  | inactive |  |  | 1.1% [at 2.29 µM] | 4.46 |  | 
Cc1cc(SCC(=O)c2ccc(Br)cc2)cc(C)[o+]1 | > 11.4 | -6.95 | 3.98 µM (active) | 27.1 | > 46 | > 9.22 | inactive | 2.51 µM (active) |  | inactive |  |  |  |  | 15.2 | 
Cc1cccc(C)c1NC(=O)Nc1ccc(S(N)(=O)=O)cc1 | > 11.4 | 3.48 |  | 11 | > 46 | > 9.22 | inactive |  |  | inactive |  |  | -10.8% [at 2.29 µM] |  | 13.8 | 
O=C(O)/C=C\c1c2ccc(=O)c(O)c-2oc2c(O)c(O)ccc12 | > 11.4 | -8.29 |  | 2.25 | > 46 | > 9.22 | inactive |  |  |  |  |  | -19.8% [at 2.29 µM] |  |  | 
S=C(CSc1ccccc1)Nc1cccc2ccccc12 | > 11.4 | 8.58 | 1.26 µM (active) | -12.1 |  | > 9.22 | inactive |  |  | inactive | inactive | 0.794 µM (active) |  |  |  | 
Cc1ccc(C)c(C(=N)c2ccccc2Cc2ccccc2)c1 | > 11.4 | 1.26 |  | -12.9 | > 46 | > 9.22 | inactive |  |  | inactive | inactive |  | -6.8% [at 2.29 µM] |  |  | 3.98 µM (active)
CN(C)CCCN1CCC2(CCC(C(C)(C)C)CC2)CC1 | > 11.4 | -6.54 | inactive |  | > 46 | > 9.22 |  |  |  | inactive |  |  |  | 8.08 |  | 
O=C(O)/C=C\C(=O)Nc1cccc2c1-c1ccccc1C2=O | > 11.4 | -2.3 | 2.51 µM (active) |  | > 46 | > 9.22 | inactive |  |  | inactive |  |  |  | -4.51 |  | 
O=C(CSc1nc2ccccc2s1)c1sc2sc3ccccc3[n+]2c1O | > 11.4 | -9.47 | 5.01 µM (active) | 6.64 | > 46 |  | inactive |  |  | inactive |  |  |  |  | -16.9 | 
O=C(O)CSc1ccn(Cc2ccccc2)c1 | > 11.4 | -4.91 | inactive | 1.69 | > 46 | > 9.22 | inactive |  |  | inactive |  | inactive |  |  |  | 
